According to PubChem BioAssay (EPA / NIEHS):
Records with an inconclusive call do not appear. Calls of active or inactive are those of the source. Rule for the calls, unless noted: active = hit-call score of the fitted dose curve at least 0.9, where 1 is the maximum; inactive = score below 0.9.

Columns and labels:
[1] = target: Nuclear respiratory factor 1 (Homo sapiens) (UniProt Q16656); assay: ATG_NRF1_CIS: Attagene CIS-FACTORIAL HepG2 Assay for human Nuclear Respiratory Factor 1 (NRF1) Orphan Gene (AID 2282987); details: HepG2 NRF1 cis-element reporter, Attagene multiplex; actives raise or lower the signal
Chain of Nuclear respiratory factor 1 (Homo sapiens) (Q16656 whole entry, looked up): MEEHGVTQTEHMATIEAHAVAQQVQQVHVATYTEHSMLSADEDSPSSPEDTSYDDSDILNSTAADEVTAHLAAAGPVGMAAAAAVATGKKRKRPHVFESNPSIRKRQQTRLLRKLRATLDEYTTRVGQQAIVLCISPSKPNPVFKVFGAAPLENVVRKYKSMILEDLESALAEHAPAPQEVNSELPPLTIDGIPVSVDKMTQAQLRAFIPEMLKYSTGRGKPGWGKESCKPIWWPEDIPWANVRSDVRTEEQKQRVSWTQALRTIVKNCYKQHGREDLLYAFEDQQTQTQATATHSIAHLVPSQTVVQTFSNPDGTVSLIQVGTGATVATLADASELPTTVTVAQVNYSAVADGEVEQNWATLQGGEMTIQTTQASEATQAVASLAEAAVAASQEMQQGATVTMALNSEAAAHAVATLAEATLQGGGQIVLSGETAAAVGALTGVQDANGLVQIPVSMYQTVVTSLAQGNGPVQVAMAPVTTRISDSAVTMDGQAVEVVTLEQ
Summary of the method: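 Human hepatoma HepG2 cells carrying transfected promoter-regulated reporter units were incubated with test chemicals for 24 h. Reporter transcripts were measured by RT-PCR plus capillary electrophoresis, and endpoints derived by bidirectional fitting with DMSO as baseline.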

[2] = ATG_NFI_CIS: Attagene CIS-FACTORIAL HepG2 Assay for human Nuclear Factor I (NFI) (AID 2282989); details: HepG2 cis-regulatory reporter, NFI response element transcription; actives raise or lower the signal
Summary of the method: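 Cells: human liver HepG2, transiently transfected with promoter-regulated reporter transcription units. Exposure 24 h. Detection: fluorescent RT-PCR products separated by capillary electrophoresis, normalised to DMSO negative control.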

[3] = target: Myc proto-oncogene protein (Homo sapiens) (UniProt P01106); assay: ATG_Myc_CIS: Attagene CIS-FACTORIAL HepG2 Assay for human Myelocytomatosis (Myc) Proto-Oncogene Transcription Factor (AID 2282990); details: HepG2, Attagene cis-reporter transcription factor activity; actives raise or lower the signal
Chain of Myc proto-oncogene protein (Homo sapiens) (P01106 whole entry, looked up, the tested form may be a part): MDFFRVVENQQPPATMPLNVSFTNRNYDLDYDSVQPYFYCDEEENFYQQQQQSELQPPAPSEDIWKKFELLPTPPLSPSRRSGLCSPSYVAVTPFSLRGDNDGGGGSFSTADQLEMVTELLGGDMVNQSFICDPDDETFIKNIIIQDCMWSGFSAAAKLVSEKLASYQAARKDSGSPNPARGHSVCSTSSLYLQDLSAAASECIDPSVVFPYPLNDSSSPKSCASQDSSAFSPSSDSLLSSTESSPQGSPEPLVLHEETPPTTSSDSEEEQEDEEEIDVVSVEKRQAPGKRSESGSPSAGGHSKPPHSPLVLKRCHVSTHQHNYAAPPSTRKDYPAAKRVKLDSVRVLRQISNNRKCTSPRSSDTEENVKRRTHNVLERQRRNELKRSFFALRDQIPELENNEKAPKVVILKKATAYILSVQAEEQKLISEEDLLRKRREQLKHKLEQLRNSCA
Summary of the method: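 After 24 h chemical treatment of HepG2 cells carrying multiplexed cis-regulated reporter constructs, reporter transcripts quantified by RT-PCR and capillary electrophoresis of fluorescent fragments. Gain or loss fitted against DMSO baseline.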

[4] = ATG_NF_kB_CIS: Attagene CIS-FACTORIAL HepG2 Assay for human Nuclear Factor Kappa B (NF-kB) (AID 2282991); details: HepG2 Attagene cis-factorial NF-kB reporter mRNA; actives raise or lower the signal
Summary of the method: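 Multiplexed cis-reporter assay in transiently transfected HepG2. 24 h treatment; RNA isolated, RT-PCR, labelled fragments resolved by CE. DMSO baseline.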

[5] = ATG_NRF2_ARE_CIS: Attagene CIS-FACTORIAL HepG2 Assay for human Nuclear Factor Erythroid 2 Related Factor 2 (NFR2) response to Antioxidant Response Elements (ARE) (AID 2282992); details: HepG2 Attagene ARE/NRF2 reporter, transcription factor activity; actives raise or lower the signal;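 for AC50: reporter mRNA level measured by RT-PCR and capillary electrophoresis fluorescence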
Summary of the method: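 Transient MRTU transfection of HepG2; 24 h compound exposure; TriZol RNA, RT with oligo(dT), PCR, 6-FAM primer extension, HpaI cut, CE. Bidirectional fit vs DMSO.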

[6] = ATG_Oct_MLP_CIS: Attagene CIS-FACTORIAL HepG2 Assay for human Octamer-Binding Transcription Factor (Oct) (AID 2282993); details: HepG2 Attagene cis-factorial Oct reporter, mRNA; actives raise or lower the signal
Summary of the method: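 HepG2, transient MRTU transfection, cis promoter elements; 24 h dosing; RT-PCR/CE fluorescence read-out of reporter mRNA; fit both directions vs DMSO.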

[7] = target: Cellular tumor antigen p53 (Homo sapiens) (UniProt P04637); assay: ATG_p53_CIS: Attagene CIS-FACTORIAL HepG2 Assay for human p53 Transcription Factor (AID 2282994); details: HepG2 p53 cis-element reporter, Attagene mRNA; actives raise or lower the signal
Chain of Cellular tumor antigen p53 (Homo sapiens) (P04637 whole entry, looked up): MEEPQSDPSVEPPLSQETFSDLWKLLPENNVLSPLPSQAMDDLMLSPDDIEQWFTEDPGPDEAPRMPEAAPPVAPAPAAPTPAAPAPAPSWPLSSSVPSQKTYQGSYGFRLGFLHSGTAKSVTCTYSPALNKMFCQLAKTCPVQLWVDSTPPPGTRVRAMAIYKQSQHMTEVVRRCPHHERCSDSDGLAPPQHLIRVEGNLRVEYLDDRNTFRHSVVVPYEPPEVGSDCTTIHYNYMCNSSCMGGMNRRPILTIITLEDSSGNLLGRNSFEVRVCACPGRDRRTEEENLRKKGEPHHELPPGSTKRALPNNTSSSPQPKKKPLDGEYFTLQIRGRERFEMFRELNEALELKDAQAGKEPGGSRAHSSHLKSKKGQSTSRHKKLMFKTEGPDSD
Summary of the method: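 HepG2, transient MRTU transfection (cis promoter elements, endogenous TFs); 24 h dosing; RNA isolation, RT-PCR, 6-FAM primer extension, HpaI digest, CE fluorescence; bidirectional fit vs DMSO.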

[8] = target: human Peroxisome Proliferator-activated Receptor alpha (PPARa), PPARA (gene 5465) (UniProt Q07869); assay: ATG_PPARa_TRANS: Attagene TRANS-FACTORIAL HepG2 Assay for human Peroxisome Proliferator-activated Receptor alpha (PPARa) (AID 2283001; active = hit-call score of the fitted dose curve at least 0.9, where 1 is the maximum;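 for AC50: potency for gain of reporter signal over DMSO so agonist or activator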)
Chain of human Peroxisome Proliferator-activated Receptor alpha (PPARa), PPARA (gene 5465) (Q07869 whole entry, looked up, the tested form may be a part): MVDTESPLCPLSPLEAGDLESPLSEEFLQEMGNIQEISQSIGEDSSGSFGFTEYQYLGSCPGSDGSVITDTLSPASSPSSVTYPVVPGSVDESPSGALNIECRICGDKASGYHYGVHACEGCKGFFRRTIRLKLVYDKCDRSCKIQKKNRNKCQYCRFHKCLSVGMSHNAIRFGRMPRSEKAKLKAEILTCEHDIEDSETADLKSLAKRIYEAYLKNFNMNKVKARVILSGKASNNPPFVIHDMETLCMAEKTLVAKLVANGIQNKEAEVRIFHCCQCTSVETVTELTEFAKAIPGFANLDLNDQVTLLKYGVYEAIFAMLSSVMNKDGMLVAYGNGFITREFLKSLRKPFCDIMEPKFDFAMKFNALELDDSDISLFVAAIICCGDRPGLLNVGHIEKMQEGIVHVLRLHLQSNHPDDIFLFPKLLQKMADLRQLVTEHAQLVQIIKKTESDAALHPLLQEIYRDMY
Summary of the method: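 Reporter transcripts from GAL4-UAS units in transfected HepG2 were quantified 24 h after dosing. Detection used reverse transcription, PCR, fluorescent primer extension and capillary electrophoresis, with DMSO as baseline.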

[9] = target: human Peroxisome Proliferator-activated Receptor delta (PPARd), PPARD (gene 5467) (UniProt Q03181); assay: ATG_PPARd_TRANS: Attagene TRANS-FACTORIAL HepG2 Assay for human Peroxisome Proliferator-activated Receptor delta (PPARd) (AID 2283002; active = hit-call score of the fitted dose curve at least 0.9, where 1 is the maximum)
Chain of human Peroxisome Proliferator-activated Receptor delta (PPARd), PPARD (gene 5467) (Q03181 whole entry, looked up, the tested form may be a part): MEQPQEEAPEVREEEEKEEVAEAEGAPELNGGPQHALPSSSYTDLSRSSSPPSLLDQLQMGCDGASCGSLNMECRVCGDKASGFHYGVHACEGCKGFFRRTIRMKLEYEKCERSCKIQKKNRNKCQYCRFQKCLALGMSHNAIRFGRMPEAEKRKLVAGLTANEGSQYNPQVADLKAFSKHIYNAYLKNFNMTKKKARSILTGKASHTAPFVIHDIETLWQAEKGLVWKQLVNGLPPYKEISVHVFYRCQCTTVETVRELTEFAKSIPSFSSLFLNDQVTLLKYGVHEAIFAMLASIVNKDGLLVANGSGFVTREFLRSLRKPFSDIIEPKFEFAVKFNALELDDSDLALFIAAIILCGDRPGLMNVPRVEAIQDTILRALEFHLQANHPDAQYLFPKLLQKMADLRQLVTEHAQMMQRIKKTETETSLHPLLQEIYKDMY
Summary of the method: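 Read-out is induced reporter mRNA, quantified by RT-PCR with fluorescent labelling and capillary electrophoresis after 24 h dosing. Cells are HepG2 transiently carrying multiple GAL4-UAS reporter units driven by exogenous NR-GAL4 chimeras; DMSO serves as baseline.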

[10] = target: Peroxisome proliferator-activated receptor gamma (Homo sapiens) (UniProt P37231); assay: ATG_PPARg_TRANS: Attagene TRANS-FACTORIAL HepG2 Assay for human Peroxisome Proliferator-activated Receptor-gamma (PPARg) (AID 2283007; active = hit-call score of the fitted dose curve at least 0.9, where 1 is the maximum)
Chain of Peroxisome proliferator-activated receptor gamma (Homo sapiens) (P37231 whole entry, looked up): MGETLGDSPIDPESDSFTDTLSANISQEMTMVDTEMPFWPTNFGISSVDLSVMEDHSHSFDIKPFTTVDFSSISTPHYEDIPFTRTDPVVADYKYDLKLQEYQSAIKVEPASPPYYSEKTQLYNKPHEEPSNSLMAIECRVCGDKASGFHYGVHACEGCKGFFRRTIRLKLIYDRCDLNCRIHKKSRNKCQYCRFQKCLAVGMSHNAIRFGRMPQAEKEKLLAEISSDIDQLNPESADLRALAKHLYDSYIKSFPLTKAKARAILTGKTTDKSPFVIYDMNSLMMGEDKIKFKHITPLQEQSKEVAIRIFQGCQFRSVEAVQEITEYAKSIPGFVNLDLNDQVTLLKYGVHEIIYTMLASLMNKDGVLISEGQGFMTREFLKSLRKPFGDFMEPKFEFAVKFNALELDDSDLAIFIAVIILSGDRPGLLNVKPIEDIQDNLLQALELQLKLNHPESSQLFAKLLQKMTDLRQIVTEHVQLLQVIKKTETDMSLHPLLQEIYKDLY
Summary of the method: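 Human hepatoma HepG2, transient MRTU transfection, 24 h treatment. mRNA reporter signal by RT-PCR plus capillary electrophoresis, fluorescence detection; fitted for increase over DMSO negative control.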

[11] = target: human Retinoic Acid Receptor gamma (RARg), RARG (gene 5916) (UniProt P13631); assay: ATG_RARg_TRANS: Attagene TRANS-FACTORIAL HepG2 Assay for human Retinoic Acid Receptor gamma (RARg) (AID 2283009; active = hit-call score of the fitted dose curve at least 0.9, where 1 is the maximum)
Chain of human Retinoic Acid Receptor gamma (RARg), RARG (gene 5916) (P13631 whole entry, looked up, the tested form may be a part): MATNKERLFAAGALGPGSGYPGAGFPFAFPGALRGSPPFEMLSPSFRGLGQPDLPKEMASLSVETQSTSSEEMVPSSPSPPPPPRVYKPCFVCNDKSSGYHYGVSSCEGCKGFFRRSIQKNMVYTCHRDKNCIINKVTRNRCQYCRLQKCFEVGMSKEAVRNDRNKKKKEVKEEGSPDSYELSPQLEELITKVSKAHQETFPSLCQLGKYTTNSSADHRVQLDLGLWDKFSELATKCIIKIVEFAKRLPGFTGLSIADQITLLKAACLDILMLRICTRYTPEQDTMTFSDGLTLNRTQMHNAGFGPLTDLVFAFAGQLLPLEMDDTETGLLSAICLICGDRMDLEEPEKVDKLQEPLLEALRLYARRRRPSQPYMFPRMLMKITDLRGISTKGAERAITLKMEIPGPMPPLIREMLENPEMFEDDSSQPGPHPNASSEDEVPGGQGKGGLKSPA
Summary of the method: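 HepG2 cells transiently transfected with multiplexed reporter units expressing chimeric RARg-GAL4 and GAL4-UAS-driven reporters; 24 h compound exposure. Reporter mRNA quantified by RT-PCR with fluorescent labelling and capillary electrophoresis; gain-of-signal fitted relative to DMSO baseline.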

[12] = target: Nuclear receptor subfamily 1 group I member 2 (Homo sapiens) (UniProt O75469); assay: ATG_PXR_TRANS: Attagene TRANS-FACTORIAL HepG2 Assay for human Pregnane X Receptor (PXR) (AID 2283008; active = hit-call score of the fitted dose curve at least 0.9, where 1 is the maximum)
Chain of Nuclear receptor subfamily 1 group I member 2 (Homo sapiens) (O75469 whole entry, looked up, the tested form may be a part): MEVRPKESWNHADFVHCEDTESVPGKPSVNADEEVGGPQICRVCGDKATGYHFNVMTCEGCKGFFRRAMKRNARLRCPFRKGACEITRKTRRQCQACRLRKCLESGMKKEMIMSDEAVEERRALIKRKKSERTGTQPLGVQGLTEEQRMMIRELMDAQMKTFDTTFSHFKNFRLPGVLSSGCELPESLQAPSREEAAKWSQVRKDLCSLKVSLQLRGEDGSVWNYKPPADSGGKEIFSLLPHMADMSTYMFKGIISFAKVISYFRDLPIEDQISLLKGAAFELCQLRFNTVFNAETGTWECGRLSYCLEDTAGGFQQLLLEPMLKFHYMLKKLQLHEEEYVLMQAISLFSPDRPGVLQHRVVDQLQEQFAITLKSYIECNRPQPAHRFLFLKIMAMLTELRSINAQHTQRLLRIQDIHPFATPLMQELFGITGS
Summary of the method: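 Read-out is fluorescence of labelled reporter cDNA fragments separated by capillary electrophoresis after RT-PCR and HpaI digestion. Source: HepG2 cells carrying PXR-GAL4/UAS reporter constructs, treated 24 h; activity fitted upward relative to DMSO.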

[13] = target: human Retinoic Acid Receptor beta (RARb), RARB (gene 5915) (UniProt P10826); assay: ATG_RARb_TRANS: Attagene TRANS-FACTORIAL HepG2 Assay for human Retinoic Acid Receptor beta (AID 2283004; active = hit-call score of the fitted dose curve at least 0.9, where 1 is the maximum)
Chain of human Retinoic Acid Receptor beta (RARb), RARB (gene 5915) (P10826 whole entry, looked up, the tested form may be a part): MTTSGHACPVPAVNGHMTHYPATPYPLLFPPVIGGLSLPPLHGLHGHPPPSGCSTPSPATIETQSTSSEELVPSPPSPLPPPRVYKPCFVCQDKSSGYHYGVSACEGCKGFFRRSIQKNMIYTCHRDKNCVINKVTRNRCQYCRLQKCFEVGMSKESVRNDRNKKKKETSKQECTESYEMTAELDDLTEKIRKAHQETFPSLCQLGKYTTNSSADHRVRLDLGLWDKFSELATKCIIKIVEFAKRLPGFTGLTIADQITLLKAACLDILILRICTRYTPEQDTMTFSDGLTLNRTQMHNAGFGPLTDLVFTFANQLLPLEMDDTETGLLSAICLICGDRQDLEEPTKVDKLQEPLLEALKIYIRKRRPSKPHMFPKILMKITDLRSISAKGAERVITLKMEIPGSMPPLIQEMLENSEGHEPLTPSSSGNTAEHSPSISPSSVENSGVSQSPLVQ
Summary of the method: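 Fluorescent capillary-electrophoresis detection of GAL4-UAS reporter mRNA defines the endpoint, with induction over DMSO-treated wells scored as activity. Transiently transfected human hepatoma HepG2 cells expressing exogenous NR–Gal4 proteins are exposed to test chemicals for 24 h.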

[14] = target: Retinoic acid receptor alpha (Homo sapiens) (UniProt P10276); assay: ATG_RARa_TRANS: Attagene TRANS-FACTORIAL HepG2 Assay for human Retinoic Acid Receptor alpha (RARa) (AID 2283005; active = hit-call score of the fitted dose curve at least 0.9, where 1 is the maximum)
Chain of Retinoic acid receptor alpha (Homo sapiens) (P10276 whole entry, looked up, the tested form may be a part): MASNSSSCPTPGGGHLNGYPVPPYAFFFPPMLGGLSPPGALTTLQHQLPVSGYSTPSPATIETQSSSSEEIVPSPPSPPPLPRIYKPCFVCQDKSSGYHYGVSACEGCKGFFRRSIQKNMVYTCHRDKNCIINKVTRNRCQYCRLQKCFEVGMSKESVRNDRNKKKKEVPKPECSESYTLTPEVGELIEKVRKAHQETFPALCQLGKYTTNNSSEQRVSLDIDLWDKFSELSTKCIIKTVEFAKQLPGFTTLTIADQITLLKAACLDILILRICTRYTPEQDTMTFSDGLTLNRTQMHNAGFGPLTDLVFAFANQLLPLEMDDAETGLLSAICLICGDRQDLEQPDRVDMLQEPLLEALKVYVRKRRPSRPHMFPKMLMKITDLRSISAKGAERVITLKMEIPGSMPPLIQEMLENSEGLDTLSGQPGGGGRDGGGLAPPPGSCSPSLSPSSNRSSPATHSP
Summary of the method: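 Reporter transcripts, measured by RT-PCR with fluorescent labeling and capillary electrophoresis after 24 h dosing, reflect activity of an exogenous human RARa–GAL4 fusion in transiently transfected HepG2. Fitted for increase relative to DMSO.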

Measured: AC50

CCCCCC/C=C/CCCCCCCC(=O)O
active: [8] 37.6 µM
not listed: [12] | [13] | [14]
inactive: all other assays above

CCC(Cc1c(I)cc(I)c(N)c1I)C(=O)O (stereo unspecified)
active: [3] 148 µM | [5] 47 µM | [8] 35.9 µM
not listed: [10] | [11] | [13] | [14]
inactive: all other assays above

COCCC(=O)OC
not listed: [11] | [13] | [14]
inactive: all other assays above

C=C(C)CCCC
not listed: [10] | [11]
inactive: all other assays above

O=c1[nH]cccc1O
not listed: [8] | [9] | [10] | [12]
inactive: all other assays above

CCCCOC(=O)[C@H](C)O
not listed: [8] | [11] | [12] | [13]
inactive: all other assays above

CSc1ccc(O)cc1C
not listed: [11] | [14]
inactive: all other assays above

CCCCC(CC)COC(=O)c1ccc(N(C)C)cc1 (stereo unspecified)
active: [5] 27.4 µM | [10] 30.3 µM | [12] 27.2 µM
not listed: [8] | [11] | [13] | [14]
inactive: all other assays above

CCC(=O)OC(C)c1ccccc1 (stereo unspecified)
not listed: [10] | [12] | [13]
inactive: all other assays above

CCCCCCCCCCCCC[N+](C)(C)Cc1ccccc1
active: [5] 4.37 µM
not listed: [11]
inactive: all other assays above

CC(C)CC=C(C=O)c1ccccc1
active: [5] 71.8 µM | [10] 39.5 µM | [12] 0.891 µM
not listed: [11] | [13] | [14]
inactive: all other assays above
